Results published in PubChem BioAssay (NCATS).
Records with an inconclusive call do not appear. Values without a mark were called inactive. Active and inactive are the calls of the source. Calls come from the whole dose curve; as a rule, active = well fitted cell-killing curve with a large enough effect; inconclusive = small, poorly fitted or top-dose-only effect; inactive = no such curve, though single readings can be large or run the other way. Where a SMILES comes first, the peptide text is derived from it. [ ]: non-standard residue; d: D form. pGlu = O=C1CC[C@@H](C(=O)O)N1

Assay: qHTS of pediatric cancer cell lines to identify multiple opportunities for drug repurposing: Primary screen for NB1643 cells (AID 1347099); note: nearly all actives have a fitted effect of over 50% in size
Settings: NB1643 neuroblastoma viability, CellTiter-Glo luminescence, 48 h; series mostly up to 46 µM; activity change, negative = cytotoxic: at the top concentration
From the text: Drug repurposing or repositioning has been offered as a strategy for drug development in oncology programs. This approach has special potential for childhood cancers and other rare or orphan diseases, where the expected return on new drug development has been a disincentive to pharmaceuticals. […] In this project we exploit the poly-pharmacology of drugs to discover new indications via phenotypic screening of a panel of 19 well-characterized cell lines derived from solid tumors seen in children and adolescents. The goal is to identify approved drugs with previously unrecognized anticancer properties that has the potential to reveal new mechanisms and biological processes involved in carcinogenesis or drug resistance. We employed a titration-based paradigm (quantitative high-throughput screening or qHTS), where all compounds were tested at multiple concentrations for their effect on cell viability. Concentration-response curves (CRCs) were derived directly from the primary screen, and both potency and efficacy values were used to identify compounds with robust bioactivity profiles. We screened the NIH Chemical Genomics Center (NCGC) Pharmaceutical Collection (NPC) and Mechanism Interrogation Plate (MIPE) small molecule collections of approved and investigational compounds against these cell lines; and measured metabolically active cells after 48 hours of compound treatment as a proxy for cell viability. […] Assay Submitter: Nathalia J. Martinez, National Center for Advancing Translational Sciences, National Institutes of Health, Rockville, MD, USA; email: natalia.martinez@nih.gov Shen, M et al. Quantitative high-throughput phenotypic screening of pediatric cancer cell lines identifies multiple opportunities for drug repurposing. Oncotarget 2017 Dec 19;9(4):4758-4772. PMID 29435139.
The cells were obtained from University of North Carolina (UNC), Pediatric Preclinical Testing Program (PPT), and Coriell Institute (CI). qHTS cell viability assay: Cells were assayed in growth media at a density of 500-1,000 cells/well. Five microliters of cells were dispensed into 1,536-well, white, solid-bottom, TC-treated plates (Greiner Bio One) using a multidrop dispenser and incubated at 37 degrees C, 5% CO2, under a humidified atmosphere for 5 hours. Twenty-three nanoliters of compounds and controls (neutral control DMSO or positive control bortezomib at final concentration of 2.3 µM) were subsequently transferred by Kalypsys pintool. For primary screens, the MIPE collection was tested at 11-point dilutions (final concentrations range from 0.78 nM to 46 µM) and the NPC collection at 8-point dilutions (final concentrations range from 0.59 nM to 46 µM). Compounds tested in follow-up screens were assayed at 11-point dilutions. Cells were incubated for 48 hours, followed by addition of 3 µL of CellTiter-Glo (Promega). After a 15 min incubation at room temperature, samples were analyzed for luminescence intensity using a ViewLux High-throughput CCD imager equipped with clear filters.
Potency is the fitted concentration of half-maximal effect.

| SMILES | activity change, negative = cytotoxic [%] | Potency |
| --- | --- | --- |
| Cc1cc(OCCOCC[N+](C)(C)Cc2ccccc2)ccc1C(C)(C)CC(C)(C)C | -100 |  |
| CCCCCCCCCCCCCCCCCCN(C)C | -0.32 |  |
| Cc1nc(N)nc(N)c1-c1ccc(Cl)c(Cl)c1 | -24.6 |  |
| COC(=O)c1cc(S(N)(=O)=O)ccc1OC | 0.0777 |  |
| COc1cc(OC)nc(O[C@H](C(=O)O)C(OC)(c2ccccc2)c2ccccc2)n1 | 0 |  |
| C[C@@H](C1=C(CCN(C)C)Cc2ccccc21)c1ccccn1 | -0.881 |  |
| CCNC(=O)[C@@H]1CCCN1C(=O)[C@H](CCCN=C(N)N)NC(=O)[C@H](CC(C)C)NC(=O)CNC(=O)[C@H](Cc1ccc(O)cc1)NC(=O)[C@H](CO)NC(=O)[C@H](Cc1c[nH]c2ccccc12)NC(=O)[C@H](Cc1cnc[nH]1)NC(=O)[C@@H]1CCC(=O)N1 ([pGlu]HWSYGLRP-NHEt) | 14.7 |  |
| CC[C@@]1(O)C(=O)OCc2c1cc1n(c2=O)Cc2c-1nc1ccccc1c2/C=N/OC(C)(C)C |  | 53.1 nM (active) |
| COC(=O)C1=C(C)NC(C)=C(C(=O)OCCc2ccc(N3CCN(C(c4ccccc4)c4ccccc4)CC3)cc2)C1c1cccc([N+](=O)[O-])c1 (stereo not given) | 9.01 |  |
| C#Cc1ccc(-c2ccccc2F)cc1 | 1.74 |  |
| C=C(C)C(=O)OCC(O)CO (stereo not given) | -5.68 |  |
| CC(C)(C)c1ccc(O)c(O)c1 |  | 17200 nM (active) |
| CCOC(=O)NNc1ccc(N(CC)CC(C)O)nn1 (stereo not given) | 5.49 |  |
| O=C1CC(c2ccc(Cl)cc2)CC(=O)N1 | 11.4 |  |
| CC(COc1ccccc1)NN (stereo not given) | 21.5 |  |
| CCO[C@H](Cc1ccc(OCCc2ccc(OS(C)(=O)=O)cc2)cc1)C(=O)O | 14.1 |  |
| CN(C)CCOC1=Cc2ccccc2Sc2ccc(Cl)cc21 | 5.68 |  |
| COc1cc(NS(=O)(=O)c2ccc(N)cc2)nc(C)n1 | 17.7 |  |
| CC(C)(C)c1nnc(NS(=O)(=O)c2ccccc2)s1 | 18.7 |  |
| Oc1ccc(CCNCCCCCCNCCc2ccccc2)cc1O | -23.6 |  |

| SMILES | activity change, negative = cytotoxic [%] | Potency |
| --- | --- | --- |
| CN(C)C(=O)CNC(=O)Cc1ccccc1 | -6.33 |  |
| Fc1ccc(C(c2ccc(F)cc2)N2CCNCC2)cc1 | 6.26 |  |
| CC(=O)N[C@@H](CO)C(=O)N[C@@H](CC(=O)O)C(=O)N[C@@H](CCCCN)C(=O)N1CCC[C@H]1C(=O)O (Ac-SDKP-OH) | 0 |  |
| OCCCc1ccccc1 | 5.21 |  |
| Cc1ccccc1N1CCN(CCc2nnc3n2CCCC3)CC1 | 0.885 |  |
| Cc1cccc(C)c1NC(=O)c1ccc(N)cc1 | 17 |  |
| CN1[C@@H]2CC[C@H]1CC(NC(=O)n1c(=O)[nH]c3ccccc31)C2 (stereo not given in full) | 13.3 |  |
| CC(=O)N(c1onc(C)c1C)S(=O)(=O)c1ccc(N)cc1 | 5.41 |  |
| CN1Cc2cc(C(=O)N3CCC(C4CCNCC4)CC3)ccc2NC(CC(=O)O)C1=O (stereo not given) | 0 |  |
| CC(C(O)c1ccccc1)N(C)CCOC(c1ccccc1)c1ccccc1 (stereo not given) | 11.2 |  |
| COc1ccc(-n2nc(CCC(=O)N(C)O)cc2-c2ccc(Cl)cc2)cc1 | -25 |  |
| COc1c(N2C[C@@H]3CCCN[C@@H]3C2)c(F)cc2c(=O)c(C(=O)O)cn(C3CC3)c12 | -4.49 |  |
| NS(=O)(=O)c1ccc(N2CCCCS2(=O)=O)cc1 | 16.1 |  |
| Cc1ccc(C(=O)Oc2ccc(C(O)CNC(C)(C)C)cc2OC(=O)c2ccc(C)cc2)cc1 (stereo not given) |  | 1 nM (active) |
| O=C(CS(=O)Cc1ccco1)NC/C=C\COc1cc(CN2CCCCC2)ccn1 (stereo not given) | 0.826 |  |
| CCOc1ccc(NS(=O)(=O)c2ccc(N)cc2)nn1 | 11.5 |  |
| O=c1[nH]sc2cc(Cl)ccc12 |  | 168 nM (active) |
| COCCc1ccccn1 | -3.92 |  |
| CCCCCCCCCCCCCCCC[n+]1ccccc1 | -9.22 |  |
| CCCCCCCC(=O)[O-].CCCCCCCC(=O)[O-].[Zn+2] | 6.73 |  |
